Experimental data reported in PubChem BioAssay (NCATS).
Where “and” joins values, the source holds several entries; their conditions need not be identical. Equal values may be shown once. Records with an inconclusive call do not appear. Calls of active or inactive are those of the source. Unless noted, the call rests on the fitted dose curve; in most records, active means well fitted curve in the direction sought with a large enough effect; inconclusive means small, poorly fitted or top-dose-only effect, or another doubt; inactive means no such curve, though single readings can be large; an effect the other way counts as inactive or inconclusive.

Tests used:
[1] = MultiTox-Fluor Cytotoxicity Assay - LYMP1-003 - Dead Cells (AID 961);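 further: 0% = DMSO and 100% = tetraoctylammonium bromide; nearly all actives have a fitted effect of over 70% in size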
Method in brief: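 LYMP1-003 human lymphoblastoid cells (2500/well) exposed to compound 16 h at 37 C in complete medium; dead-cell protease read with bis-AAF-R110 fluorescence (Ex/Em 485/520) after 60 min at room temperature. Normalized to DMSO and 15 uM tetraoctylammonium bromide; AC50 from Hill fit.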

[2] = Cell Viability - LYMP2-026 (AID 989); further: nearly all actives have a fitted effect of over 50% in size; further: potency means the concentration at half of the fitted maximal effect
Method in brief: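 qHTS cytotoxicity: 2500 cells/well, 5 hr 37 C, compound 24 hr 37 C, CellTiter-Glo 30 min RT, luminescence. Tetraoctylammonium bromide positive control. AC50 via standard Hill fit.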

[3] = Cell Viability - LYMP1-002 - Assay at 24 hr (AID 993); further: on the % scale 0 is the no-effect control and ±100 the full control effect
Method in brief: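 CellTiter-Glo luminescence (intracellular ATP) after 24 h compound exposure, 37 C, in LYMP1-002 human lymphoblastoid cells; decreased ATP taken as cytotoxicity. AC50 from standard Hill fit of concentration-response curves.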

[4] = molecular target: Estrogen receptor (Homo sapiens) (UniProt P03372); assay: qHTS assay for small molecule antagonists of estrogen receptor alpha signaling (AID 588513; active means well fitted curve in the direction sought with a large enough effect in the signal ratio, with a control signal flat, not every such curve was filed as active; the % refers to the signal ratio; further: on the % scale 0 is the no-effect control and ±100 the full control effect)
Chain of Estrogen receptor (Homo sapiens) (P03372 whole entry, looked up): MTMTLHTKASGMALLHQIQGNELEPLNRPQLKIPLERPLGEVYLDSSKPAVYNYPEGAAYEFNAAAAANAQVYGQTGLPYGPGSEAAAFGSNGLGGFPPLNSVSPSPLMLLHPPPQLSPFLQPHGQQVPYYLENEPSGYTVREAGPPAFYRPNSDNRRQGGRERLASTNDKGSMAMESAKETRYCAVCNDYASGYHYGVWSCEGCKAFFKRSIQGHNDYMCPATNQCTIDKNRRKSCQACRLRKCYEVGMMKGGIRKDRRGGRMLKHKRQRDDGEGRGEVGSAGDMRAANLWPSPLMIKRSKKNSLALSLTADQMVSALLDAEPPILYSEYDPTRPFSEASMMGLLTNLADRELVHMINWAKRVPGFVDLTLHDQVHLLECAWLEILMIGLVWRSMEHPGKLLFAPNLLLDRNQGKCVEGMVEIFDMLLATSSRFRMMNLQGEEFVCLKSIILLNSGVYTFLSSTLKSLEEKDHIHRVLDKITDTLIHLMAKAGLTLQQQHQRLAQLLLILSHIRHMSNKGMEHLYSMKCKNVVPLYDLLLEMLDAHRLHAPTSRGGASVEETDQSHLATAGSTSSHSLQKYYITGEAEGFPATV
Method in brief: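 Antagonist-mode qHTS in ER-alpha-UAS-bla HEK 293 cells: compound titration, 0.5nM estradiol for 18 h, CCF4 fluorescence, Hill-derived IC50.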

[5] = molecular target: Estrogen receptor (Homo sapiens) (UniProt P03372); assay: qHTS assay for small molecule agonists of estrogen receptor alpha signaling (AID 588514; calls by dose curve;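 further: 0% = vehicle only and 100% = reference agonist; nearly all actives have a fitted effect of over 70% in size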)
Method in brief: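 Read-out: CCF4 fluorescence from a beta-lactamase reporter in ER-alpha-UAS-bla HEK 293 cells after 18 hrs of compound exposure at 37 C. Normalized to 20 nM 17-beta-estradiol (100%) and DMSO (0%).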

[6] = molecular target: Glucocorticoid receptor (Homo sapiens) (UniProt P04150); assay: qHTS assay for small molecule agonists of glucocorticoid receptor signaling (AID 588532; active means well fitted curve in the direction sought with a large enough effect in the signal ratio, with a control signal flat; the % refers to the signal ratio;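 further: 100% = dexamethasone at 0.1 µM and 0% = DMSO only wells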); details: HeLa MMTV-bla, beta-lactamase ratio, agonist, 18 h; stronger effect = higher value; percent of dexamethasone control, DMSO zero
Chain of Glucocorticoid receptor (Homo sapiens) (P04150 whole entry, looked up): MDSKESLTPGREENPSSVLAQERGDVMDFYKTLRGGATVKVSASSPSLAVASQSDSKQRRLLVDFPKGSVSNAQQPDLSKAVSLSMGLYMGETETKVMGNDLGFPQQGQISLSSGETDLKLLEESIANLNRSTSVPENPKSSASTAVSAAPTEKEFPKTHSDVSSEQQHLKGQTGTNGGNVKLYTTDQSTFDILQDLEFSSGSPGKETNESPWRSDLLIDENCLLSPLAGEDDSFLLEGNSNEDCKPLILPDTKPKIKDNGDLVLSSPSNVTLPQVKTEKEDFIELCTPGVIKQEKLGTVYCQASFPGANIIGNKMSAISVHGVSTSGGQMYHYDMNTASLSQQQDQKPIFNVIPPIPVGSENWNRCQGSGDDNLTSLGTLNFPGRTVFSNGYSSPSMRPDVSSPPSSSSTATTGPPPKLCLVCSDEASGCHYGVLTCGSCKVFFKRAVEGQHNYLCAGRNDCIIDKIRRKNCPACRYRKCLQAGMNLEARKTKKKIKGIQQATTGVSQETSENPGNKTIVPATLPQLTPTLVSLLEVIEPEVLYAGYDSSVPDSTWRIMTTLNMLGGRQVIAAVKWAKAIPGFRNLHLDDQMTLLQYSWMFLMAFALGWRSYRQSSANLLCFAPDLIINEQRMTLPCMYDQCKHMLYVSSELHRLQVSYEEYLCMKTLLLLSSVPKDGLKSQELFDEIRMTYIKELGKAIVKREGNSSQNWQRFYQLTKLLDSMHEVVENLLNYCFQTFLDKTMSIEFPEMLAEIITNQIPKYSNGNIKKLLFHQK
Method in brief: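 MMTV-bla HeLa, beta-lactamase reporter; medium with 1% charcoal/dextran-stripped FBS; cpds up to 92 uM, 18 h, 37 C; CCF4 readout 460/530 nm; Hill fit → EC50, efficacy vs 0.1 uM dexamethasone = 100%.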

[7] = molecular target: Glucocorticoid receptor (Homo sapiens) (UniProt P04150); assay: qHTS assay for small molecule antagonists of glucocorticoid receptor signaling (AID 588533; active means well fitted inhibition curve with a large enough effect in the signal ratio, with a control signal flat, not every such curve was filed as active; the % refers to the signal ratio;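 further: cells stimulated with 2 nM dexamethasone as agonist; on the % scale 0 is the no-effect control and ±100 the full control effect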)
Method in brief: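 Antagonist-mode qHTS: compound titrations added to GRE-bla HeLa cells, then dexamethasone 2 nM final; 18 h, 37 C. CCF4 FRET fluorescence normalized to dexamethasone and DMSO; IC50 from Hill fit.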

[8] = molecular target: Peroxisome proliferator-activated receptor gamma (Homo sapiens) (UniProt P37231); assay: qHTS assay for small molecule agonists of peroxisome proliferator-activated receptor gamma signaling (AID 588536; active means well fitted curve in the direction sought with a large enough effect in the signal ratio, with a control signal flat, not every such curve was filed as active; the % refers to the signal ratio;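 further: 0% = DMSO basal wells and 100% = rosiglitazone at 2 µM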)
Chain of Peroxisome proliferator-activated receptor gamma (Homo sapiens) (P37231 whole entry, looked up): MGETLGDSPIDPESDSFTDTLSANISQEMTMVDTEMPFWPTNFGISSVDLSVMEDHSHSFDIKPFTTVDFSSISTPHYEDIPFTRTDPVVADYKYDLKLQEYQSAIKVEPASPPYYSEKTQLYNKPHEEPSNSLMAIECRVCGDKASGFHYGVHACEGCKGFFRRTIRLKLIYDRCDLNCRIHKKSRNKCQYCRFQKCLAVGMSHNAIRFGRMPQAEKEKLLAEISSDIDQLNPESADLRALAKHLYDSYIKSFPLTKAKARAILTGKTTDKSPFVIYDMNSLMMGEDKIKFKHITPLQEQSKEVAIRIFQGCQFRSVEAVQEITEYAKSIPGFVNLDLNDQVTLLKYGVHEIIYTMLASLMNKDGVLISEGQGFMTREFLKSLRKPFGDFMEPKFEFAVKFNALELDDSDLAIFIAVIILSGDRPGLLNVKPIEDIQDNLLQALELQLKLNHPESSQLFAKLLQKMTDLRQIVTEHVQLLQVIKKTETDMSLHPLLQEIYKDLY
Method in brief: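 Cells were plated and held 6–6.5 h at 37 C, then compounds were added as a titration series. After a further 16 h, CCF4 dye was loaded for 2 h at room temperature and emission at 460/530 nm recorded.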

[9] = qHTS assay for small molecule activators of the nuclear factor-kappa B (NF-kB) signaling pathway (AID 651749; active means well fitted activation curve with a large enough effect in the signal ratio; the % refers to the signal ratio; further: series mostly up to about 77 µM; % of control where 0% means no effect); details: NF-kB-bla ME-180 cells, beta-lactamase FRET ratio, 16 h; stronger effect = higher value
Method in brief: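 Beta-lactamase reporter expression, controlled by NF-kB response elements in ME-180 cells, was quantified fluorometrically via FRET disruption; cells at 2,000/well had been incubated with 23 nL test compound for 16 hr.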

[10] = qHTS assay for small molecule antagonists of the retinoid-related orphan receptor gamma (ROR-gamma) signaling pathway - cell viability counter screen (AID 720652; active means well fitted curve in the direction sought with a large enough effect in the repeat runs; an effect the other way counts as inactive or inconclusive;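 further: CHO reporter cells with doxycycline-induced ROR-gamma expression; series mostly up to about 92 µM; compound exposure lasted 16 hr before ATP read; on the % scale 0 is the no-effect control and ±100 the full control effect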)
Method in brief: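 CHO RORE-LUC/TET-ROR line, 1,000 cells/well, 37 C 5% CO2 5 hr; cpd or DMSO + doxycycline induction, 16 hr. CellTiter-Glo, 30 min RT, luminescence = ATP content.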

[11] = Cell Viability - HUV-EC-C (AID 542);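 further: cells exposed to compound for 40 hours; nearly all actives have a fitted effect of over 35% in size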; further: potency means the concentration at half of the fitted maximal effect
Method in brief: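 Luminescent ATP read-out (CellTiter-Glo, 20 min room temperature) after 40 hr compound treatment of HUV-EC-C cells at 37 °C. Concentration-response data fitted with the standard Hill equation to give AC50; tamoxifen and doxorubicin served as positive controls.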

[12] = Cellular Toxicity (caspase-3) NIH 3T3 (AID 666);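 further: caspase signal read after 16 h compound exposure; 0% = DMSO basal and 100% = 100 µM tamoxifen stimulation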
Method in brief: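 NIH 3T3, 1000 cells/well, 5 hr settle then 16 hr compound at 37°C; Caspase-Glo 3/7, 20 min RT, luminescence. DMSO = basal, 100 uM tamoxifen = 100%. Hill-equation AC50, qHTS.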

[13] = molecular target: Cytochrome P450 3A4 (Homo sapiens) (UniProt P08684); assay: qHTS Assay for Inhibitors and Substrates of Cytochrome P450 3A4 (AID 884); further: series mostly up to about 57 µM; on the % scale 0 is the no-effect control and ±100 the full control effect; nearly all actives have a fitted effect of over 50% in size
Method in brief: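 Luminescent readout of luciferin produced by CYP3A4 (20 nM) dealkylation of Luciferin-PPXE, 25 uM (its KM). NADPH-driven reaction ran 60 min at RT after 10 min compound preincubation; data scaled to 57 uM ketoconazole as 100% inhibition.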

[14] = molecular target: Peroxisome proliferator-activated receptor delta (Homo sapiens) (UniProt Q03181); assay: qHTS assay for small molecule antagonists of peroxisome proliferator-activated receptor delta signaling (AID 588535; active means well fitted inhibition curve with a large enough effect in the signal ratio, with a control signal flat, not every such curve was filed as active; the % refers to the signal ratio)
Chain of Peroxisome proliferator-activated receptor delta (Homo sapiens) (Q03181 whole entry, looked up): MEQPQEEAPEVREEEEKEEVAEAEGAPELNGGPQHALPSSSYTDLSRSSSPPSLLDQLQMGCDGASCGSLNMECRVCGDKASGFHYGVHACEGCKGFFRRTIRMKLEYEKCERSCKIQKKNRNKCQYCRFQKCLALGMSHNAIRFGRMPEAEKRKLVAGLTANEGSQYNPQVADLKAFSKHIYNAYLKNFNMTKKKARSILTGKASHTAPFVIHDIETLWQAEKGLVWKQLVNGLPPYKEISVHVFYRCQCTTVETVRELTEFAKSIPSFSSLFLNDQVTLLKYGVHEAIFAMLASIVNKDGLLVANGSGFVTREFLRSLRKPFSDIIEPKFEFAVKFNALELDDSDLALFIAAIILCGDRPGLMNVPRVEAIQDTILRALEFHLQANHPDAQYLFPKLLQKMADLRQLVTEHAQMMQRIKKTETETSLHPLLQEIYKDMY
Method in brief: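 Compounds tested in titration on PPAR-delta-UAS-bla HEK293T cells grown in charcoal/dextran-stripped serum (2%); beta-lactamase activity read via CCF4 emission at 460 and 530 nm.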

[15] = molecular target: Tumor necrosis factor (Homo sapiens) (UniProt P01375); assay: qHTS assay to identify small molecules that stimulate Tumor Necrosis Factor-alpha (TNF-alpha) secretion (AID 651757; active means well fitted curve in the direction sought with a large enough effect in the signal ratio; the % refers to the signal ratio; further: 0% is about no effect)
Chain of Tumor necrosis factor (Homo sapiens) (P01375 whole entry, looked up): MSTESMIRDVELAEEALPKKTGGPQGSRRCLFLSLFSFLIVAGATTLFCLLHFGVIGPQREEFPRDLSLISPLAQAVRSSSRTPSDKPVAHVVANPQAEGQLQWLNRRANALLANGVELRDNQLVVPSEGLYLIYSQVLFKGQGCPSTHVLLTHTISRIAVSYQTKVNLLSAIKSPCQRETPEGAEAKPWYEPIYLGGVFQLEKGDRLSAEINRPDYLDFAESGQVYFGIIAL
Method in brief: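 THP-1 cells, 3000/well; compound 17 hrs, 37 C; add cryptate/XL665 anti-TNF-alpha antibody pair; 3 hr RT; TR-FRET (HTRF) read of secreted TNF-alpha. Quantitative HTS format.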

[16] = qHTS assay for small molecule activators of the human pregnane X receptor (PXR) signaling pathway (AID 720659; call rule not given here; further: 0% is about no effect)
[17] = molecular target: Vitamin D3 receptor (Homo sapiens) (UniProt P11473); assay: qHTS assay for small molecule agonists of vitamin D receptor signaling (AID 588543; calls by dose curve;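 further: 0% = DMSO basal and 100% = reference agonist control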)
Chain of Vitamin D3 receptor (Homo sapiens) (P11473 whole entry, looked up): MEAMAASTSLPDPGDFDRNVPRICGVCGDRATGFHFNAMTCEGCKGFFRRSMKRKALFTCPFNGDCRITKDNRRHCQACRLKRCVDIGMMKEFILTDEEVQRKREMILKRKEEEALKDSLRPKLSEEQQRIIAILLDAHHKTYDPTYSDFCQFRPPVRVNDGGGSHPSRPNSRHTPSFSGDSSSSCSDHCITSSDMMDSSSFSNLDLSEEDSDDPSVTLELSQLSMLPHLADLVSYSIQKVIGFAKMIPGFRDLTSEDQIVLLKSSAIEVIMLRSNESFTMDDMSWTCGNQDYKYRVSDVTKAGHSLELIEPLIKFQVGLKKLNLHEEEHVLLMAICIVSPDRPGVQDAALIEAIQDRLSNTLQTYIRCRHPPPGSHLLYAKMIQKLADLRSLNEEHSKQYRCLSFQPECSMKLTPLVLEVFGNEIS
Method in brief: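 Measured: β-lactamase reporter activity (CCF4, 405 nm excitation, 460/530 nm emission) in HEK293T VDR-UAS-bla cells after 16 h compound exposure at 37 °C. Normalization against 50 nM 1α,25-dihydroxyvitamin D3 and DMSO; Hill-fit EC50.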

[18] = molecular target: Voltage-gated inwardly rectifying potassium channel KCNH2 (Homo sapiens) (UniProt Q12809); assay: qHTS Assay for Small Molecule Inhibitors of the Human hERG Channel Activity (AID 588834);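 further: top concentration of the series differs between compounds; on the % scale 0 is the no-effect control and ±100 the full control effect; lower thallium flux fluorescence means stronger hERG block; nearly all actives have a fitted effect of over 50% in size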
Chain of Voltage-gated inwardly rectifying potassium channel KCNH2 (Homo sapiens) (Q12809 whole entry, looked up): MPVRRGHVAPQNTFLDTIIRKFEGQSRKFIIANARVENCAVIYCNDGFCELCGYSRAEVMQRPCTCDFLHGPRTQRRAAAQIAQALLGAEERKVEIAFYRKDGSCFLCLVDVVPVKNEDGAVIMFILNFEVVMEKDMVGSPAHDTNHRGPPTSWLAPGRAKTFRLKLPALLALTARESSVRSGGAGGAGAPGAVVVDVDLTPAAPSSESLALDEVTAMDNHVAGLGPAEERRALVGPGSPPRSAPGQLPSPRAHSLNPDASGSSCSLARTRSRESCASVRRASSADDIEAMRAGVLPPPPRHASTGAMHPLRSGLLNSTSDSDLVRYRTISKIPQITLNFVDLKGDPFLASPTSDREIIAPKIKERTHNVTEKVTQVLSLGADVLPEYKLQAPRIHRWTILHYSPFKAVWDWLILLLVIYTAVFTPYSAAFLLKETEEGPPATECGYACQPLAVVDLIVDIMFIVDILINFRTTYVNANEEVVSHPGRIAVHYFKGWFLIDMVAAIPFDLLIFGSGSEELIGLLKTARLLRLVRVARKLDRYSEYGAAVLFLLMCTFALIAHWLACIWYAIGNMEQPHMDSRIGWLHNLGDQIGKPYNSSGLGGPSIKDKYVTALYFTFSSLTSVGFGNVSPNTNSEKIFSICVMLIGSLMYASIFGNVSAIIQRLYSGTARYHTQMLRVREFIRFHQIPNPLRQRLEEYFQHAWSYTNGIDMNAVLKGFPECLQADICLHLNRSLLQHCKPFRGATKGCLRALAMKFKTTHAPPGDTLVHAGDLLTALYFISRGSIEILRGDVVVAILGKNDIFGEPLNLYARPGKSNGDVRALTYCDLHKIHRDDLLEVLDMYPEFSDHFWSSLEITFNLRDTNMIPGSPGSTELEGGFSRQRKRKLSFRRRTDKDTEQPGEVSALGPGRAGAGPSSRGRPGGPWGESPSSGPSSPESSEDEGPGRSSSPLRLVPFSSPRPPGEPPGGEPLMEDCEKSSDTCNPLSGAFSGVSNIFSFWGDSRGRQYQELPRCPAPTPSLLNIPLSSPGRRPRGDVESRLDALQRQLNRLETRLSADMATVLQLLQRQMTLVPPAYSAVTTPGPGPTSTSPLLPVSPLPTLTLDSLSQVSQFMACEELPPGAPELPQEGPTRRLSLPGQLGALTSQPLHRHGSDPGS
Method in brief: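 Homogeneous FluxOR thallium flux assay using hERG-expressing U2OS cells (BacMam). Compound treatment about 10 minutes preceded stimulation; reduced fluorescence taken as channel block.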

[19] = molecular target: Nuclear receptor ROR-gamma (Homo sapiens) (UniProt P51449); assay: qHTS assay for small molecule antagonists of the retinoid-related orphan receptor gamma (ROR-gamma) signaling pathway (AID 651802); further: nearly all actives have a fitted effect of over 60% in size; further: potency means the concentration at half of the fitted maximal effect
Chain of Nuclear receptor ROR-gamma (Homo sapiens) (P51449 whole entry, looked up): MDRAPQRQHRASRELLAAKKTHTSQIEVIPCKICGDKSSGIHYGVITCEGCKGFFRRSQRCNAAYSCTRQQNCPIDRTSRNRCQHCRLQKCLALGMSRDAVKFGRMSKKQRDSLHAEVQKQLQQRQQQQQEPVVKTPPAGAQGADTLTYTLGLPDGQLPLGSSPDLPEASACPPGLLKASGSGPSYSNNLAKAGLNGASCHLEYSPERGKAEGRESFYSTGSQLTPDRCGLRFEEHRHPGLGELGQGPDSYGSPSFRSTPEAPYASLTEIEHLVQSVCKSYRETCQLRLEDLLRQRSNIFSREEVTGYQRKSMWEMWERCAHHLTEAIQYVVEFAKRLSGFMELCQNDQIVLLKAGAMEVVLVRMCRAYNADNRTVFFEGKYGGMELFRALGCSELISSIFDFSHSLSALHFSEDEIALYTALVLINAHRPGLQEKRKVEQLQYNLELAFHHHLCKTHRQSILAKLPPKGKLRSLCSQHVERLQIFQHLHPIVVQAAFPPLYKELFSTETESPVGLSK
Method in brief: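 Luciferase read-out: ONE-Glo luminescence after 30 min at room temperature, following 16hr doxycycline induction at 37C, 5% CO2 of CHO cells with TET-inducible ROR and RORE-LUC reporter; decreased luminescence = reduced reporter activity.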

[20] = qHTS assay for small molecule agonists of the antioxidant response element (ARE) signaling pathway (AID 651741; active means well fitted activation curve with a large enough effect in the signal ratio; the % refers to the signal ratio; further: potency means the concentration at half of the fitted maximal effect; on activation: % of control where 0% means no effect)
Method in brief: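 Beta-lactamase reporter expression driven by the antioxidant response element in HepG2 cells was detected by fluorescence with LiveBLAzer B/G FRET substrate (2 h, room temperature) following 16 h compound treatment at 37 C.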

CCOc1ccc2nc(N)sc2c1
inactive: Potency [1] | Potency [2] | Potency [3] | outcome [4] | Potency [5] | activation [6] -9.89% | Potency [7] | outcome [8] | activation [9] -0.893% | Potency [10]

CCCCCCc1ccc(-c2ccc(C#N)cc2)cc1
inactive: Potency [11] | outcome [12] | Potency [13] | Potency [1] | Potency [2] | activation [6] -6.81% | outcome [14] | Potency [15] | outcome [16]

COc1ccc(C(=O)Nc2ccccc2)cc1[N+](=O)[O-]
inactive: Potency [11] | Potency [2] | outcome [4] | activation [6] -1.05% | Potency [7] | outcome [8] | Potency [17] | Potency [18] | activation [9] 1.42% | Potency [15] | Potency [19] | Potency [10]

O=C(O)c1ccc([N+](=O)[O-])cc1
inactive: Potency [11] | outcome [12] | Potency [13] | Potency [1] | Potency [3] | activation [6] 3.87% and 0.51% | Potency [7] | outcome [14] | Potency [17] | Potency [18] | Potency [20] | activation [9] -1.53% and -0.205% | Potency [15] | Potency [19] | Potency [10] | outcome [16]

CCCCCCCCC1CO1 (stereo not drawn)
inactive: outcome [12] | Potency [13] | Potency [1] | Potency [2] | activation [6] -2.27% | Potency [7] | outcome [14] | outcome [8] | Potency [17] | Potency [18] | Potency [15] | Potency [19] | Potency [10] | outcome [16]

CC(C)OCC1CO1 (stereo not drawn)
inactive: Potency [11] | outcome [12] | Potency [13] | Potency [2] | Potency [3] | outcome [4] | Potency [5] | activation [6] -3.64% | outcome [14] | outcome [8] | Potency [17] | Potency [18] | Potency [20] | activation [9] 0.599% | Potency [15] | Potency [10] | outcome [16]

O=CC(=O)c1ccccc1
inactive: outcome [12] | Potency [13] | Potency [3] | outcome [4] | Potency [5] | activation [6] -5.46% | Potency [7] | outcome [14] | outcome [8] | Potency [17] | Potency [18] | activation [9] -1.11% | Potency [15] | Potency [10] | outcome [16]

O=Nc1ccc(Nc2ccccc2)cc1
inactive: outcome [12] | Potency [18] | activation [9] -1.21% and -2.86%

Cc1ccc(O)c(N)c1
inactive: outcome [12] | Potency [13] | Potency [2] | Potency [5] | activation [6] 4.97% | outcome [14] | Potency [18] | Potency [10]
active: Potency [20] 16.8 µM

c1cc2c3c(c1)ccc1cccc(c13)C2
inactive: outcome [12] | Potency [1] | Potency [3] | activation [6] -6.79% | outcome [14] | Potency [17] | Potency [18] | activation [9] -2.58% | Potency [15] | Potency [19] | Potency [10] | outcome [16]

Oc1cc2c(cc1O)[C@H]1c3ccc(O)c(O)c3OC[C@@]1(O)C2
active: Potency [2] 39.8 µM | Potency [20] 66.8 µM | Potency [19] 11.9 µM
inactive: outcome [12] | outcome [4] | Potency [5] | activation [6] 0.204% | outcome [8] | activation [9] -1.98% | Potency [10] | outcome [16]

CC(C)(C)C(=O)C1C(=O)c2ccccc2C1=O
inactive: Potency [11] | outcome [12] | Potency [1] | Potency [2] | Potency [3] | outcome [4] | Potency [5] | activation [6] -3.45% | Potency [17] | Potency [18] | activation [9] 1.49%

CCCCC(CC)COP(=O)(OCC(CC)CCCC)OCC(CC)CCCC (stereo not drawn)
inactive: outcome [12] | Potency [1] | Potency [2] | activation [6] -3.34% | Potency [7] | outcome [14] | outcome [8] | Potency [17] | Potency [18] | activation [9] -0.649% | Potency [15] | Potency [19] | Potency [10] | outcome [16]

O=C=Nc1ccc(Cl)c(Cl)c1
active: Potency [20] 75 µM | Potency [19] 33.5 µM
inactive: outcome [12] | Potency [13] | Potency [2] | Potency [3] | outcome [4] | Potency [5] | activation [6] 5.86% | Potency [17] | Potency [18] | activation [9] 7.4% | Potency [15] | outcome [16]

CC(=O)Nc1cccc(C)c1
inactive: outcome [12] | Potency [13] | Potency [1] | Potency [2] | outcome [4] | Potency [5] | activation [6] -1.44% | Potency [7] | outcome [14] | outcome [8] | Potency [18] | Potency [20] | activation [9] -1.12% | Potency [15] | Potency [19] | Potency [10] | outcome [16]

CCCCCCCC/C=C\CCCCCCCC(=O)N(CCO)CCO
inactive: Potency [2] | Potency [5] | outcome [14] | Potency [17] | activation [9] 3.7% | Potency [15] | Potency [10]

Cc1c(C(=O)O)c(O)cc2c1C(=O)c1c(O)c([C@H]3O[C@H](CO)[C@@H](O)[C@H](O)[C@H]3O)c(O)c(O)c1C2=O
active: Potency [11] 31.6 µM | Potency [19] 26.6 µM
inactive: outcome [12] | outcome [4] | Potency [5] | activation [6] -7.96% | Potency [7] | outcome [14] | outcome [8] | Potency [17] | Potency [20] | outcome [16]
